Reference: PubChem BioAssay AID1159580 (chemical genetic matrix, 2015)
Values joined by “and” are separate entries in the source; they are usually repeats but may differ in a detail not shown here. Identical values can stand only once. About 2,000 (36%) of roughly 5,500 compounds were called active. Another 18% or so got no clear call; they are omitted. Rule as the data show it: active = normalized growth mostly below about 0.91 (no sharp cut-off); inconclusive = no clear call, values can overlap the other calls; inactive = mostly above about 0.92. Some of the results follow.

Test: chemical genetic growth profiling, strain panel (AID 1159580);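 also: tested at 20 µM; growth read once vehicle control cultures reached saturation at 30 °C; 1 = growth at the plate median or of vehicle wells; lower values mean less growth of the strain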
Conditions: S. cerevisiae deletion strains, growth OD

Measured: normalized growth

Oc1cc(O)c2c(c1)O[C@H](c1ccc(O)c(O)c1)[C@@H](O)C2
inactive: locus YAL021C, strain ccr4, stronger effect = lower value 1.03 | locus YAL026C, strain drs2, stronger effect = lower value 1.01 | locus YAL030W, strain snc1, stronger effect = lower value 1.01 | locus YBL061C, strain skt5, stronger effect = lower value 1.01 | locus YBR009C, strain hhf1, stronger effect = lower value 0.993 | locus YBR021W, strain FUR4, stronger effect = lower value 1.05 | locus YBR023C, strain chs3, stronger effect = lower value 1.02 | locus YBR171W, strain sec66, stronger effect = lower value 1.01 | locus YBR229C, strain ROT2, stronger effect = lower value 0.957 | locus YBR231C, strain swc5, stronger effect = lower value 1.01 | locus YBR279W, strain paf1, stronger effect = lower value 1.01 | locus YCL011C, strain gbp2, stronger effect = lower value 1.01 | locus YCL016C, strain dcc1, stronger effect = lower value 1.01 | locus YCL029C, strain bik1, stronger effect = lower value 0.972 | locus YCL061C, strain MRC1, stronger effect = lower value 1.01 | locus YCL069W, strain vba3, stronger effect = lower value 1 | locus YCR088W, strain abp1, stronger effect = lower value 1.01 | locus YDL005C, strain med2, stronger effect = lower value 1.01 | locus YDL035C, strain GPR1, stronger effect = lower value 0.985 | locus YDL040C, strain nat1, stronger effect = lower value 1 | locus YDL074C, strain BRE1, stronger effect = lower value 1 | locus YDL101C, strain DUN1, stronger effect = lower value 0.979 | locus YDL185W, strain tfp1, stronger effect = lower value 0.978 | locus YDL192W, strain arf1, stronger effect = lower value 0.992 | locus YDR001C, strain nth1, stronger effect = lower value 0.994 | locus YDR069C, strain doa4, stronger effect = lower value 1.02 | locus YDR101C, strain arx1, stronger effect = lower value 1.03 | locus YDR137W, strain rgp1, stronger effect = lower value 1.03 | locus YDR159W, strain sac3, stronger effect = lower value 1 | locus YDR162C, strain NBP2, stronger effect = lower value 0.962 | locus YDR195W, strain ref2 0.972 | locus YDR297W, strain sur2, stronger effect = lower value 1.01 | locus YDR318W, strain mcm21, stronger effect = lower value 0.981 | locus YDR334W, strain swr1, stronger effect = lower value 1 | locus YDR335W, strain msn5, stronger effect = lower value 1.01 | locus YDR388W, stronger effect = lower value 0.963 | locus YDR392W, strain spt3, stronger effect = lower value 0.981 | locus YDR502C, strain sam2, stronger effect = lower value 1.01 | locus YEL003W, strain gim4, stronger effect = lower value 1.02 | locus YEL037C, strain rad23, stronger effect = lower value 1.01 | locus YEL061C, strain CIN8 (second series), stronger effect = lower value 1 | locus YEL061C, strain CIN8, stronger effect = lower value 0.988 | locus YER015W, strain faa2, stronger effect = lower value 1 | locus YER016W, strain bim1, stronger effect = lower value 0.997 | locus YER110C, stronger effect = lower value 0.98 | locus YER111C, strain swi4, stronger effect = lower value 0.988 | locus YER155C, strain BEM2 (second series), stronger effect = lower value 1.01 | locus YER155C, strain BEM2, stronger effect = lower value 0.991 | locus YER167W, strain BCK2, stronger effect = lower value 0.994 | locus YFR010W, strain ubp6, stronger effect = lower value 1.02 | locus YGL078C, strain dbp3, stronger effect = lower value 0.99 | locus YGL086W, strain mad1, stronger effect = lower value 1.04 | locus YGL167C, strain pmr1, stronger effect = lower value 1.01 | locus YGL173C, strain kem1, stronger effect = lower value 1.01 | locus YGL227W, strain vid30, stronger effect = lower value 1 | locus YGL240W, strain doc1, stronger effect = lower value 1.01 | locus YGL248W, strain PDE1, stronger effect = lower value 0.988 | locus YGL253W, strain hxk2, stronger effect = lower value 1.01 | locus YGR078C, strain PAC10, stronger effect = lower value 0.976 | locus YGR135W, strain pre9, stronger effect = lower value 0.966 | locus YGR252W, strain gcn5, stronger effect = lower value 0.947 | locus YHR013C, strain ard1, stronger effect = lower value 0.984 | locus YHR027C, strain rpn1, stronger effect = lower value 1.01 | locus YHR030C, strain SLT2, stronger effect = lower value 0.996 and 0.983 | locus YHR079C, strain IRE1 (second series), stronger effect = lower value 0.979 | locus YHR079C, strain IRE1, stronger effect = lower value 0.974 | locus YHR094C, strain hxt1, stronger effect = lower value 0.972 | locus YHR129C, strain ARP1, stronger effect = lower value 0.998 | locus YHR142W, strain chs7, stronger effect = lower value 1.03 | locus YHR200W, strain rpn10, stronger effect = lower value 0.975 | locus YIL066C, strain RNR3, stronger effect = lower value 0.992 | locus YIL073C, strain SPO22, stronger effect = lower value 1.02 | locus YIL125W, strain kgd1, stronger effect = lower value 1 | locus YIR030C, strain dcg1, stronger effect = lower value 0.994 | locus YJL092W, strain hpr5, stronger effect = lower value 1 | locus YJL095W, strain BCK1 (second series), stronger effect = lower value 1 | locus YJL095W, strain BCK1, stronger effect = lower value 0.977 and 0.984 | locus YJL115W, strain asf1, stronger effect = lower value 1 | locus YJL129C, strain trk1, stronger effect = lower value 1.01 | locus YJL134W, strain LCB3, stronger effect = lower value 0.989 | locus YJL154C, strain vps35, stronger effect = lower value 1 | locus YJL164C, strain tpk1, stronger effect = lower value 1.01 | locus YJL166W, strain qcr8, stronger effect = lower value 1.02 | locus YJL168C, strain set2, stronger effect = lower value 0.99 | locus YJL187C, strain SWE1 (second series), stronger effect = lower value 0.971 | locus YJL187C, strain SWE1, stronger effect = lower value 1.01 | locus YJR043C, strain POL32, stronger effect = lower value 1.01
